# Source: the supplement of paper PMC6411743
# ± gives the standard deviation of the averaged measurements. Of roughly 6,500 targets only a part is listed; those with the largest changes were picked by preference.
# Compound: Nc1ncnc2c1ncn2[C@@H]1O[C@H](COP(=O)(O)OP(=O)(O)OP(=O)(O)O)[C@@H](O)[C@H]1O [adenosine triphosphate]
# Test: NP40-soluble protein abundance relative to vehicle (solubility fold change) (ratio); higher = more soluble protein in presence of ATP
# Summary of the method: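 Values are fold changes against the detergent-processed vehicle, based on vsn-normalised intensities. Jurkat crude lysate was treated at eight concentrations from 0.1 to 10 mM (10 min at room temperature, then 3 min at 37 °C), solubilised with 0.8% NP40 and benzonase, ultracentrifuged and analysed by TMT-labelled LC-MS/MS over three independent experiments.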
# UniProt Q9BV79, sequence (Q9BV79 whole entry): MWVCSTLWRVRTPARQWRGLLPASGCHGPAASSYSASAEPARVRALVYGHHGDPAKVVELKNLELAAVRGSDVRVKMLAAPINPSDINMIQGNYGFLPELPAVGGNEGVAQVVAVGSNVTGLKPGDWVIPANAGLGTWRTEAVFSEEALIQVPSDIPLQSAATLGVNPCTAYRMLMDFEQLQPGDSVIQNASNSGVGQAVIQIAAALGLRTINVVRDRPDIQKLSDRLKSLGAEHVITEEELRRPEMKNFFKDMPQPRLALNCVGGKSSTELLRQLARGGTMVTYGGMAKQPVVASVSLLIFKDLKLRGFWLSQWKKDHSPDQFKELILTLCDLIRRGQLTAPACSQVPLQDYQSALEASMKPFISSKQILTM
# UniProt Q9NUL5, sequence (Q9NUL5 whole entry): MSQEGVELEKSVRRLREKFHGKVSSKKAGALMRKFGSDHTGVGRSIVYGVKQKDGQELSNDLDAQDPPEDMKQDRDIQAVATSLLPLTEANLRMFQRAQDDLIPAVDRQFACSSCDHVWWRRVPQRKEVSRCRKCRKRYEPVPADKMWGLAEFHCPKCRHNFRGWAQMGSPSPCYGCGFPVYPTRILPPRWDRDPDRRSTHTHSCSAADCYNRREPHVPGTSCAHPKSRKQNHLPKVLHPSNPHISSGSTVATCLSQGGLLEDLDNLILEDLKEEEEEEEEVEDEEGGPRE
# UniProt Q9HD45, sequence (Q9HD45 whole entry): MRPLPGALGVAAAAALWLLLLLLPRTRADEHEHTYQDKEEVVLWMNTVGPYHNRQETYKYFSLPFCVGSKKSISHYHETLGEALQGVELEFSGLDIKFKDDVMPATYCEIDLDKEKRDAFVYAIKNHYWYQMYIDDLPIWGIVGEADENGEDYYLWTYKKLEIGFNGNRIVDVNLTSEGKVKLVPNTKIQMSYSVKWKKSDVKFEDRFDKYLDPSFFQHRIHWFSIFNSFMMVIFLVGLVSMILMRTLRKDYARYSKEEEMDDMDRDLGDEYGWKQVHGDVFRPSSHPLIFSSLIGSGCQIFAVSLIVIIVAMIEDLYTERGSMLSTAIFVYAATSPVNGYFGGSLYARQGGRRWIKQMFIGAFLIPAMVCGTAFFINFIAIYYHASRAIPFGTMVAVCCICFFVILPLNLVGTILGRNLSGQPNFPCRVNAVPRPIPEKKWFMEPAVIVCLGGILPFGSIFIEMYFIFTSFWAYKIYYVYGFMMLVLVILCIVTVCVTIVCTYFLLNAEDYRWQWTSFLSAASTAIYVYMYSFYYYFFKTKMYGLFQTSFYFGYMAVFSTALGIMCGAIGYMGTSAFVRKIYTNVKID
Target,NP40-soluble protein abundance (concentration: 1mM),NP40-soluble protein abundance (concentration: 2mM),NP40-soluble protein abundance (concentration: 4mM),NP40-soluble protein abundance (concentration: 6mM),NP40-soluble protein abundance (concentration: 8mM),NP40-soluble protein abundance (concentration: 10mM)
UniProt Q9NUL5,0.948 ± 0.041,0.972 ± 0.048,0.921 ± 0.029,0.921 ± 0.057,0.908 ± 0.025,0.924 ± 0.035
TM9SF3 (UniProt Q9HD45),1.04 ± 0.12,1.03 ± 0.1,1.01 ± 0.079,0.946 ± 0.12,1.05 ± 0.099,1.01 ± 0.097
BIRC6 (UniProt Q9NR09),1.05 ± 0.029,1.01 ± 0.058,0.992 ± 0.031,0.99 ± 0.12,0.999 ± 0.083,0.994 ± 0.088
MECR (UniProt Q9BV79),0.969 ± 0.013,0.959 ± 0.056,0.964 ± 0.037,0.957 ± 0.054,0.94 ± 0.013,0.92 ± 0.012
